Measurements reported in the supplement of paper PMC10849652.
Of roughly 7,900 targets only a part is listed; those with a hit were picked by preference. About 0.6% of all pairs of compound and target were hits. Values without a mark were called inactive.

Key:
Test in all cases: log2 fold change, soluble protein after heating vs DMSO (PISA); higher = thermal stabilisation; K562 cells, 10 uM, 30 min; active = over 0.2 and 3.5 SD of the protein, either way, in both replicates (recomputed)
[1] = compound: CC[C@@H]1C(=O)N(C)c2cnc(Nc3ccc(C(=O)NC4CCN(C)CC4)cc3OC)nc2N1C1CCCC1
Outline: (§1)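 Thermal stability values are relative to control samples and come from duplicates. They are expressed as log2 fold changes. For measurement, K562 cells (2×10^6 cells/mL) received 10 μM compound for 30 min, and aliquots were heated for 3 min over 48°C-58°C, pooled, and extracted at 4°C in PBS with 0.5% NP-40. Soluble protein, the supernatant after 21,000xg for 90 min, was quantified by TMTpro 16plex LC-MS/MS with equalised channel sums.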

[2] = compound: CC[C@@H]1C(=O)N(C)c2cnc(Nc3ccc(C(=O)N[C@H]4CC[C@H](N5CCN(CC6CC6)CC5)CC4)cc3OC)nc2N1C(C)C [volasertib]
Outline: as §1

[3] = compound: CC[C@H](C)N1C=C(C2=C(C=C(C=C21)C3=CN=C(C=C3)N4CCNCC4)C(=O)NCC5=C(C=C(NC5=O)C)C)C
Outline: as §1

[4] = compound: CC[C@H](C)[C@@H](C(=O)N[C@@H]([C@@H](C)O)C(=O)N[C@@H](CC(C)C)C(=O)[C@]1(CO1)C)NC(=O)[C@H]([C@@H](C)CC)N(C)C(=O)C [epoxomicin]
Outline: as §1

[5] = compound: CCn1c(C(=O)N(C2CC2)C2CC2)cc2c3c(ncn3C)c(Nc3cc(C)n(C)n3)nc21
Outline: as §1

[6] = compound: CCn1cc(-c2ccnc3[nH]c(-c4cccc(CN(C)C)c4)cc23)c(-c2ccc(NC(=O)N(C)C)cc2)n1
Outline: as §1

[7] = compound: CN(C)CC(=O)Nc1ccc2[nH]c(=O)c3ccccc3c2c1
Outline: as §1

[8] = compound: CN(CCOC1=CC=C(C=C1)C[C@H]2C(=O)NC(=O)S2)C3=CC=CC=N3 (racemic) [rosiglitazone]
Outline: as §1

[9] = compound: CN1C2=C(C3=C1C(=O)N(N=C3)CC4=CC(=CC=C4)N)SC(=C2)S(=O)C
Outline: as §1

[10] = compound: CN1CCC(CNc2ccc3ncc(-c4cccc(OC(F)(F)F)c4)n3n2)CC1
Outline: as §1

[11] = compound: CN1CCN(CCOc2cc(OC3CCOCC3)c3c(Nc4c(Cl)ccc5c4OCO5)ncnc3c2)CC1 [saracatinib]
Outline: as §1

[12] = compound: CN1CCN(c2nc(C3=C(c4c[nH]c5ccccc45)C(=O)NC3=O)c3ccccc3n2)CC1 [sotrastaurin]
Outline: as §1

[13] = compound: CN1CC[C@H](c2c(O)cc(O)c3c(=O)cc(-c4ccccc4Cl)oc23)[C@H](O)C1 [alvocidib]
Outline: as §1

[14] = compound: CN1CCc2c(c3ccccc3n2Cc2ccc(C(=O)NO)cc2)C1 [Tubastatin A]
Outline: as §1

[15] = compound: CNC(=O)C1=CC=CC=C1NC2=NC(=NC=C2Cl)NC3=C(C=C(C=C3)N4CCOCC4)OC
Outline: as §1

[16] = compound: CNC(=O)c1ccc(Nc2ncc(C(F)(F)F)c(NCc3nccnc3N(C)S(C)(=O)=O)n2)cc1 [defactinib]
Outline: as §1

[17] = compound: CNCc1ccc(-c2[nH]c3cc(F)cc4c3c2CCNC4=O)cc1 [rucaparib]
Outline: as §1

[18] = compound: CNc1nc(-c2ccc3c(N)n[nH]c3c2)cc(N2C[C@@H](C(=O)NC3CCCCC3)CC[C@H]2C)n1
Outline: as §1

[19] = compound: COC(=O)N[C@@H](C)CNc1nccc(-c2cn(C(C)C)nc2-c2cc(Cl)cc(NS(C)(=O)=O)c2F)n1 [encorafenib]
Outline: as §1

[20] = compound: COC(=O)[C@H](CCSC)NC(=O)C1=C(C=C(C=C1)NC[C@H](CS)N)C2=CC=CC=C2
Outline: as §1

Chain of UniProt Q9UMY1 (Q9UMY1 whole entry, looked up): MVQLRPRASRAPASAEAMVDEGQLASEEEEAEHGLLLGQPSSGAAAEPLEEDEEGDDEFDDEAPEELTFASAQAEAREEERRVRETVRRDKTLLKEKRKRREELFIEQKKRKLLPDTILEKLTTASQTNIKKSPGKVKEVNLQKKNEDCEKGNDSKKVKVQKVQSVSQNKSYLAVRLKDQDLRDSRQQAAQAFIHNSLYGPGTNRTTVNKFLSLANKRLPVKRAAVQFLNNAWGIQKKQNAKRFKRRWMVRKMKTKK
Chain of UniProt Q8N573 (Q8N573 whole entry, looked up): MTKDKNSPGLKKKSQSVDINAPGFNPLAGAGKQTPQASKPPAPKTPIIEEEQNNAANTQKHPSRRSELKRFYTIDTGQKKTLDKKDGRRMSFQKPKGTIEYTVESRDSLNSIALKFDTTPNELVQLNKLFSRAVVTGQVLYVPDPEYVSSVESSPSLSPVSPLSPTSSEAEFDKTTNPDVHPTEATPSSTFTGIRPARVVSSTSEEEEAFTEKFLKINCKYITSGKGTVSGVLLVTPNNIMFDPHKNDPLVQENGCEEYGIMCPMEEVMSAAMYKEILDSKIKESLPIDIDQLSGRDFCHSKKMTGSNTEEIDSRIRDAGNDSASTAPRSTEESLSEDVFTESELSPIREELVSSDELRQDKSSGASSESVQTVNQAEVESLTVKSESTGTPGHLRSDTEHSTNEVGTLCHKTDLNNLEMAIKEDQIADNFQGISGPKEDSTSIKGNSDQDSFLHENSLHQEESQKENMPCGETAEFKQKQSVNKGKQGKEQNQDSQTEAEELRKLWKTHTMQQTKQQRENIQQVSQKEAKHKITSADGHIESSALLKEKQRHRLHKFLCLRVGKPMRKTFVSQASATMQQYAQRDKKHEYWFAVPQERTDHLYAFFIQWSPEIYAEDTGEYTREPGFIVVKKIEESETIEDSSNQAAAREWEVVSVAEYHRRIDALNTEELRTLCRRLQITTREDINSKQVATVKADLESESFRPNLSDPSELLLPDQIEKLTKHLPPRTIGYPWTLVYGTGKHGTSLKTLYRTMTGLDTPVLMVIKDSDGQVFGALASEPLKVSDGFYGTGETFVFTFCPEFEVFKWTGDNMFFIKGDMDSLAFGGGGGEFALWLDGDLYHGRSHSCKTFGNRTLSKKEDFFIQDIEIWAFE
Chain of UniProt Q9H8H0 (Q9H8H0 whole entry, looked up): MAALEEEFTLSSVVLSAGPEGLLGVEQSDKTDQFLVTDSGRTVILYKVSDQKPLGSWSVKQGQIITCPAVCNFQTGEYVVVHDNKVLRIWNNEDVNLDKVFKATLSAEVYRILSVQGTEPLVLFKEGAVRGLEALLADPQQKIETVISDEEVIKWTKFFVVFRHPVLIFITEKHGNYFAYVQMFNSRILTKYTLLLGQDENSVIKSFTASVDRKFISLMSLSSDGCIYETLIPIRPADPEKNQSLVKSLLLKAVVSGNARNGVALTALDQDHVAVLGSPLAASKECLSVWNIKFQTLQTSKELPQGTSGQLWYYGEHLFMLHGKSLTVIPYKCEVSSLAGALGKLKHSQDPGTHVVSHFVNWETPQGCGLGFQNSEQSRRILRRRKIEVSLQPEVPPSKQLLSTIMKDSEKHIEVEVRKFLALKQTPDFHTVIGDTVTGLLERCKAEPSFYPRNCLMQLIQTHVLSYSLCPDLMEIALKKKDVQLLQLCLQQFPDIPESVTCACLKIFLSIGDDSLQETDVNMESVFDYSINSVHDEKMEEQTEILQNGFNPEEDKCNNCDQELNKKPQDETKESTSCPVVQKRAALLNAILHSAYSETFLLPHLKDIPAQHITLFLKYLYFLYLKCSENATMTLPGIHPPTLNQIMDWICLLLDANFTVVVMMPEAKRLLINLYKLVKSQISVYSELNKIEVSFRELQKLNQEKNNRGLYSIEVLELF
Chain of UniProt O75323 (O75323 whole entry, looked up): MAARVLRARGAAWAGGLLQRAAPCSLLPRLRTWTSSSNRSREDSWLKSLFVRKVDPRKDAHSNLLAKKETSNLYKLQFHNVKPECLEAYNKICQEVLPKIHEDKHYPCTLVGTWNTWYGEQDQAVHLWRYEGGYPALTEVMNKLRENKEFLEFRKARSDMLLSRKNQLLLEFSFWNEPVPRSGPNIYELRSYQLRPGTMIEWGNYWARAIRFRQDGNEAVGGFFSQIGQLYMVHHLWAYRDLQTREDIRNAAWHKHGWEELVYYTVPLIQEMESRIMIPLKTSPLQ
Chain of UniProt Q9ULX3 (Q9ULX3 whole entry, looked up): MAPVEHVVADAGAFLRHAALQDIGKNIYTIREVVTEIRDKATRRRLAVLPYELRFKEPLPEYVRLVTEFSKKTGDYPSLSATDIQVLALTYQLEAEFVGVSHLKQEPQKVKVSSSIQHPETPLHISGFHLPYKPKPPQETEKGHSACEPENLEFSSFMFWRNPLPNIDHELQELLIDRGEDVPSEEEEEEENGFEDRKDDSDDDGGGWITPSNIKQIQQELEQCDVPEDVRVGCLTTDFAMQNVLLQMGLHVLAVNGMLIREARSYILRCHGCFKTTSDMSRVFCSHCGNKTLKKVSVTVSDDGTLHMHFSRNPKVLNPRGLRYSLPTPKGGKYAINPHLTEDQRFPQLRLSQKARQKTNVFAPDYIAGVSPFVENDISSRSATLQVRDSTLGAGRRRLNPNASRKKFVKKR
Chain of UniProt Q9NZT2 (Q9NZT2 whole entry, looked up): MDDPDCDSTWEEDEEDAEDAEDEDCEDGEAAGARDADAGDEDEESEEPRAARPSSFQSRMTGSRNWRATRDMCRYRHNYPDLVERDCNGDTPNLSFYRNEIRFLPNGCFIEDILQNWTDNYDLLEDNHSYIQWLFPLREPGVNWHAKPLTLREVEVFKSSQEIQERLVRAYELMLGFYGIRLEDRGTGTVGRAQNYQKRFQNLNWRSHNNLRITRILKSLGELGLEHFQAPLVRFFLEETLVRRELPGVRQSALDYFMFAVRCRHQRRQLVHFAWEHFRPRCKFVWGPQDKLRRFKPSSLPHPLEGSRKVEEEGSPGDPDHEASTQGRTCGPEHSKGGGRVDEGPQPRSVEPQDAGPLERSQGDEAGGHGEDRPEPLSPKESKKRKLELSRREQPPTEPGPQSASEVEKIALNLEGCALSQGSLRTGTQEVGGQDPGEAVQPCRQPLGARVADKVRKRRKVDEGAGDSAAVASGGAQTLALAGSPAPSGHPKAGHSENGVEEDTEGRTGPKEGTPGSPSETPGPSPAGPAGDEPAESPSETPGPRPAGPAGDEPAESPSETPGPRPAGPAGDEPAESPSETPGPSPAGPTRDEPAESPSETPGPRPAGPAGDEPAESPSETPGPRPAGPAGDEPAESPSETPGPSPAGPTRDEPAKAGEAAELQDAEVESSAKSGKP
Chain of UniProt O95747 (O95747 whole entry, looked up): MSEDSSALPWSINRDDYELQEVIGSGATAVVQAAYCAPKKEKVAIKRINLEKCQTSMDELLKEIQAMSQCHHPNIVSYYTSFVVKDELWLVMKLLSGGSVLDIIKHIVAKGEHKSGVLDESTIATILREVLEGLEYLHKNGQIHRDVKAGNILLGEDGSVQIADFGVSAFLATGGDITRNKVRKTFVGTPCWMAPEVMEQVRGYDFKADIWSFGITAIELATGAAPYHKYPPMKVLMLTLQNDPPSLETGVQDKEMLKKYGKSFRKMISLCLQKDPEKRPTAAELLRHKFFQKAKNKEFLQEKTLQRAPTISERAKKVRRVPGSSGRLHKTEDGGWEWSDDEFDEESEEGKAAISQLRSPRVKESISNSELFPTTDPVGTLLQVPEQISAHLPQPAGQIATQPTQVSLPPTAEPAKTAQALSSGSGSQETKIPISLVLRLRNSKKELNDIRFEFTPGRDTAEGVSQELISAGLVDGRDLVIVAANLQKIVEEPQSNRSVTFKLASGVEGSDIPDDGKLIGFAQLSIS
Chain of UniProt Q9HAN9 (Q9HAN9 whole entry, looked up): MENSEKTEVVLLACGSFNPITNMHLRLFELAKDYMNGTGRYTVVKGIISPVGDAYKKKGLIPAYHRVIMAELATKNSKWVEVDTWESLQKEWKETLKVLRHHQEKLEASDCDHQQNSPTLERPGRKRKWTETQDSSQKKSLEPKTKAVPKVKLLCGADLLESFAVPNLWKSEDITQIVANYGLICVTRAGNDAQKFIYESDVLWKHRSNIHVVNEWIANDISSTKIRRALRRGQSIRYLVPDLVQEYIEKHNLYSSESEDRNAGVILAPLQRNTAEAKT
Chain of UniProt Q9H000 (Q9H000 whole entry, looked up): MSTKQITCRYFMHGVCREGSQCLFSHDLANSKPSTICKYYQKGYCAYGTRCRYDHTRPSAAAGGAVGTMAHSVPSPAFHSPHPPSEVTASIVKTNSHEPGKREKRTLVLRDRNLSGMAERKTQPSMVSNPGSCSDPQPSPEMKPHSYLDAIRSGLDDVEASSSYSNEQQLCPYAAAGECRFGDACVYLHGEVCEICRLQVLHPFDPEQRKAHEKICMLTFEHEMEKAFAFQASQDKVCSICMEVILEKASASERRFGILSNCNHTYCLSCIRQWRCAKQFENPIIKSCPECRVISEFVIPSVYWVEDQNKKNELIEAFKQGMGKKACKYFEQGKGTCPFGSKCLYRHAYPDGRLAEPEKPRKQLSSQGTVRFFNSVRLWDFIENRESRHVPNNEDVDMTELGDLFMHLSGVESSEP
Chain of UniProt Q15014 (Q15014 whole entry, looked up): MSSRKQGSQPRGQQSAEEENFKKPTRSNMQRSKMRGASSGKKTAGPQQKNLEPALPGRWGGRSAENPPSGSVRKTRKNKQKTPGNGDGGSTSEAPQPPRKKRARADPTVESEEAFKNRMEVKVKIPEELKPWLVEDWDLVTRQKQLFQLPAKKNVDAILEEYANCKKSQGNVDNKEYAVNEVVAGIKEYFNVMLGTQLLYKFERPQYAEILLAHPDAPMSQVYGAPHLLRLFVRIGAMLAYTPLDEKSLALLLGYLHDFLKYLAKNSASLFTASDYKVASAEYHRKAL

Row | Target | log2 fold change [1] | log2 fold change [2] | log2 fold change [3] | log2 fold change [4] | log2 fold change [5] | log2 fold change [6] | log2 fold change [7] | log2 fold change [8] | log2 fold change [9] | log2 fold change [10] | log2 fold change [11] | log2 fold change [12] | log2 fold change [13] | log2 fold change [14] | log2 fold change [15] | log2 fold change [16] | log2 fold change [17] | log2 fold change [18] | log2 fold change [19] | log2 fold change [20]
1 | MRPS25 (UniProt P82663) | 0.031 | -0.057 | 0.145 | -0.126 | -0.091 | -0.295 | -0.056 | -0.042 | 0.074 | 0.036 | -0.097 | -0.059 | -0.039 | 0.084 | -0.021 | -0.072 | 0.129 | 0.233 | -0.016 | -0.017
2 | NOL7 (UniProt Q9UMY1) | 0.226 | 0.417 | -0.086 | -0.338 | -0.019 | 0.232 | -0.123 | -0.154 | 0.316 | 0.237 | -0.057 | 0.017 | 0.379 | 0.161 | 0.032 | 0.303 | 0.312 | 0.098 | 0.1 | -0.042
3 | NOL11 (UniProt Q9H8H0) | 0.029 | -0.097 | -0.025 | -0.015 | -0.031 | -0.027 | -0.005 | -0.025 | -0.028 | 0.126 | 0.093 | 0.022 | 0.089 | -0.08 | 0.007 | 0.186 | 0.071 | 0.002 | -0.012 | -0.009
4 | NIPSNAP2 (UniProt O75323) | 0.043 | 0.009 | -0.003 | 0.07 | 0.009 | -0.115 | -0.041 | 0.005 | -0.083 | 0.028 | -0.017 | -0.082 | 0.031 | -0.019 | 0.104 | -0.003 | -0.085 | -0.08 | -0.028 | 0.033
5 | MORF4L2 (UniProt Q15014) | 0.074 | 0.023 | 0.014 | 0.085 | 0.014 | 0.075 | -0.125 | -0.051 | 0.12 | 0.076 | -0.002 | -0.01 | 0.022 | 0.136 | -0.003 | 0.011 | 0.056 | -0.1 | 0.04 | 0.066
6 | OXR1 (UniProt Q8N573) | -0.052 | -0.071 | 0.035 | -0.013 | 0.006 | 0.026 | 0.062 | 0.005 | -0.033 | -0.257 (active) | -0.039 | -0.049 | -0.011 | 0.008 | -0.038 | -0.059 | -0.014 | -0.063 | 0 | 0.003
7 | NOLC1 isoform 2 (UniProt Q14978) | -0.155 | -0.024 | -0.051 | -0.06 | -0.015 | 0.047 | -0.048 | -0.018 | 0.026 | -0.112 | -0.007 | -0.036 | -0.206 | 0.153 | -0.122 | -0.346 (active) | -0.025 | -0.089 | -0.007 | 0
8 | MRPS24 (UniProt Q96EL2) | -0.004 | 0.121 | 0.126 | -0.067 | -0.031 | -0.095 | 0 | -0.026 | -0.004 | 0.07 | -0.153 | -0.124 | -0.202 | 0.024 | 0.067 | 0.041 | 0.153 | 0.137 | 0.08 | -0.108
9 | OTUD4 (UniProt Q01804) | 0.078 | -0.067 | 0.009 | -0.085 | -0.016 | 0.098 | 0.011 | -0.013 | 0.041 | 0.075 | -0.031 | -0.017 | 0.036 | -0.018 | -0.014 | 0.054 | 0.136 | 0.019 | 0.036 | 0.001
10 | MKRN2 (UniProt Q9H000) | -0.08 | -0.633 (active) | 0.106 | -0.068 | -0.064 | 0.193 | 0.126 | 0.063 | 0.152 | 0.082 | -0.203 | -0.024 | -0.002 | 0.177 | -0.08 | -0.049 | 0.258 | 0.007 | 0.109 | -0.005
11 | OXSR1 (UniProt O95747) | -0.122 | -0.274 (active) | 0.049 | 0.03 | -0.018 | -0.077 | 0.043 | 0.053 | 0.008 | -0.24 (active) | -0.048 | 0.004 | -0.094 | 0.038 | -0.061 | -0.093 | 0.001 | 0.033 | 0.042 | -0.051
12 | OGFR (UniProt Q9NZT2) | 0.026 | -0.103 | 0.167 | -0.076 | 0.018 | -0.041 | 0.142 | 0.007 | -0.027 | -0.134 | -0.044 | -0.146 | -0.04 | 0.089 | -0.028 | -0.094 | 0.132 | 0.009 | 0.031 | -0.154
13 | MOV10 (UniProt Q9HCE1) | 0.199 | 0.195 | -0.029 | -0.156 | 0.029 | 0.158 | -0.061 | -0.044 | 0.185 | 0.331 | 0.007 | 0.024 | 0.232 | 0.025 | 0.107 | 0.167 | 0.271 | 0 | 0.05 | 0.053
14 | MMS19 isoform 8 (UniProt Q96T76) | -0.102 | -0.43 (active) | 0.075 | 0.013 | -0.009 | -0.052 | 0.11 | 0.076 | 0.051 | -0.085 | -0.013 | -0.156 | -0.115 | -0.071 | 0.003 | -0.127 | 0.052 | -0.003 | 0.099 | -0.008
15 | NMNAT1 (UniProt Q9HAN9) | 0.302 | 0.161 | -0.007 | -0.168 | -0.06 | 0.098 | -0.092 | -0.126 | 0.228 | 0.053 | -0.044 | -0.033 | 0.158 | 0.07 | -0.121 | 0.237 | 0.354 | 0.02 | 0.147 | 0.091
16 | NOB1 (UniProt Q9ULX3) | -0.053 | -0.026 | 0.093 | -0.02 | -0.033 | 0.026 | -0.011 | 0.026 | 0.04 | -0.049 | -0.022 | -0.092 | 0 | 0.045 | -0.047 | -0.009 | 0.141 | 0.103 | 0.007 | 0
